Among the data in PubChem BioAssay AID743395 (Broad Institute, 2014) are outcome values, retold here.

Out of some 1,200 compounds screened, about 480 (40%) were called active. How the calls were made is not given here. The set was probably picked from earlier hits. The list is a sample of the results. Measured potencies and affinities stand elsewhere.

This assay can be described thus: viability loss in human hepatoma cells – cell-based, CellTiter-Glo luminescence, cherry-pick, set 2, cytotoxicity control, dose response (AID 743395). Particulars: HepG2 viability, CellTiter-Glo ATP luminescence, 72 h; series mostly up to 26 µM. (In general: ATP-based viability assays read luminescence as a measure of living cells.)
For `Cc1cc2oc(C(=O)NCCc3ccc(S(N)(=O)=O)cc3)c(C)c2cc1C`, the call was inactive.
The entry for `CCOC(=O)N1CCN(S(=O)(=O)c2ccc3c(c2)C(C)C(=O)N3)CC1` (stereo not drawn) is “inactive”; for `COc1ccccc1C1CC(=O)Nc2cc3c(cc21)OCCO3` (stereo not drawn) it is “inactive”; for `CCOc1ccccc1NC(=O)CC1SC(=N)N(c2ccccc2)C1=O` (stereo not drawn) it is “inactive”.
With `O=S1(=O)c2ccc(Br)cc2N2CCC[C@H]2CN1Cc1ccccc1`, the call was inactive.
For the molecule `O=C(CC1Sc2ccccc2NC1=O)NNc1cccc(Cl)c1Cl` (stereo not drawn), the outcome was inactive.
The entry for `CC(=O)OC1CCC2(C)C(=CCC3C2CCC2(C)C3CC3ON=C(C)C32)C1` (stereo not drawn) is “inactive”; for `Cc1ccc(S(=O)(=O)N2C[C@H]3[C@H]4C(=O)N(C)C(=O)[C@H]4CC(=O)[C@H]3[C@@H]2c2ccccc2F)cc1` it is “inactive”; for `CCCNC(=O)N1C[C@@H]2[C@H](c3ccccc31)[C@H](CO)N2Cc1ccc(OC)cc1` it is “inactive”.
In the case of `NS(=O)(=O)c1cc(Cl)c(Cl)c(S(N)(=O)=O)c1` it was “inactive”.
In the case of `COc1ccc(CC(=O)NC(c2ccccc2)c2ccc(C)cc2)c(OC)c1` (stereo not drawn) it was “inactive”; in that of `CC(C)NC(=O)NC(=O)COC(=O)c1ccc(S(=O)(=O)Nc2ccccc2)cc1`, “inactive”.
For the molecule `Cc1cc(-c2ccccc2)nc(N(C)NC(=O)C2CC2)c1S(C)(=O)=O`, the outcome was inactive.
The entry for `CCc1cccc(NC(=O)COC(=O)c2cc([N+](=O)[O-])ccc2N2CCOCC2)c1` is “inactive”; for `COc1ccc(C(=O)c2cc([N+](=O)[O-])ccc2N2CCN(C)CC2)cc1` it is “inactive”.
In the case of `O=C(COC(=O)c1cc([N+](=O)[O-])ccc1N1CCOCC1)Nc1c(Cl)cccc1Cl` it was “inactive”; in that of `C[C@@H]1CN([C@H](C)CO)S(=O)(=O)c2ccc(/C=C/c3ccccc3)cc2O[C@H]1CN(C)C(=O)NC1CCCCC1`, “inactive”; in that of `COc1cccc(/C=N/NC(=O)C(=O)N/N=C/c2cccc(OC)c2O)c1O`, “inactive”.
Take `C#CCN(C)CCCOc1ccc(Cl)cc1Cl`: the call was inactive.
In the case of `CC(C)Nc1nc(Nc2ccc(C#N)cc2)c2sccc2n1` it was “inactive”; in that of `CCCCNc1cc(C(=O)O)cc(S(N)(=O)=O)c1Oc1ccccc1`, “inactive”; in that of `CC[N+]1(CC)CC2=Cc3ccccc3CC2C1` (stereo not drawn), “inactive”.
For the molecule `Cc1ccc2c(CN3CCN(S(=O)(=O)c4ccc(Cl)cc4)CC3)cc(=O)oc2c1C`, the result was inactive.
In the case of `C#Cc1ccc(NC(=O)C2(C)CCN2C(=O)c2cc(C)n(C)n2)cc1` (stereo not drawn) it was “inactive”; in that of `CCN1C(=O)c2cccc3c(N)ccc(c23)C1=O`, “inactive”; in that of `Cn1c(NCc2ccccc2F)nc2cc(-c3ccsc3)sc2c1=O`, “inactive”.
The entry for `Cc1cc2oc(=O)cc(-c3ccccc3)c2c(C)c1-c1ccc(O)cc1` is “inactive”; for `Nc1ccc(-c2c3ccc(=O)cc-3oc3cc(O)ccc23)cc1C(=O)O` it is “inactive”.
